According to PubChem BioAssay (NCI):
About 79,000 compounds went through this panel and 15% of them were active in at least one assay; those are over-represented in the sample as a whole. A number with no mark means an inactive call. Activity calls are given as the source filed them. Cut-off read from the data, not from the text of the source: active = growth inhibition above about 70%; inactive = the rest.

Tests used:
[1] = NCI Yeast Anticancer Drug Screen. Data for the rad50 strain (AID 155);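 note: 0% = growth of vehicle-only cultures of the same strain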; conditions: S. cerevisiae rad50 strain growth inhibition; at 50.0 µM; stronger effect = higher value
In short: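 DNA repair mutant yeast, compound exposure, growth read-out; inhibition is taken relative to vehicle.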

[2] = NCI Yeast Anticancer Drug Screen. Data for the mec2-1 strain (AID 157); conditions: S. cerevisiae mec2-1 strain, at 50.0 µM, stronger effect = higher value
In short: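 Strain: mec2-1 (DNA repair/cell cycle alteration). Compound exposure, then growth measured; inhibition expressed relative to vehicle.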

[3] = NCI Yeast Anticancer Drug Screen. Data for the sgs1 mgt1 strain (AID 161);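 note: 0% = growth of cultures given vehicle only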; conditions: S. cerevisiae sgs1 mgt1 strain, at 50.0 µM, stronger effect = higher value
In short: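 Mutant yeast exposed to compound; growth scored against vehicle-only wells.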

[4] = NCI Yeast Anticancer Drug Screen. Data for the cln2 rad14 strain (AID 165);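 note: 0% = growth equal to vehicle treated cultures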; conditions: S. cerevisiae cln2 rad14 strain, at 50.0 µM, stronger effect = higher value
In short: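 Compounds are applied to the cln2 rad14 yeast strain, and growth is then compared with that of vehicle-treated cultures to give inhibition.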

[5] = NCI Yeast Anticancer Drug Screen. Data for the bub3 strain (AID 167); conditions: S. cerevisiae bub3 mutant strain, at 50.0 µM, stronger effect = higher value
In short: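 In this screen, a yeast mutant lacking normal mitotic checkpoint function is challenged with compound. Relative growth versus vehicle gives the inhibition value.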

[6] = NCI Yeast Anticancer Drug Screen. Data for the mlh1 rad18 strain (AID 175); conditions: S. cerevisiae mlh1 rad18 strain growth inhibition; at 50.0 µM; stronger effect = higher value
In short: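 Read-out is yeast growth inhibition, calculated against vehicle-only controls. The compound was applied to a strain engineered with DNA damage repair alterations.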

CC1=CC(C)(C)Nc2ccccc21
growth inhibition [1]: -0.25% | growth inhibition [2]: -5.6% | growth inhibition [3]: -8.95% | growth inhibition [4]: -3.95% | growth inhibition [5]: 6.95% | growth inhibition [6]: 8.45%

COc1ccc(/C=N\S(=O)(=O)c2ccc(OC)cc2)cc1
growth inhibition [1]: 16.3% | growth inhibition [2]: 13.7% | growth inhibition [3]: 15.1% | growth inhibition [4]: 8.8% | growth inhibition [5]: 2.2% | growth inhibition [6]: 0.5%

OC(c1ccccc1)(c1ccccc1)C(O)(c1ccccc1)c1ccccc1
growth inhibition [1]: 4.3% | growth inhibition [2]: 6.25% | growth inhibition [3]: 19.5% | growth inhibition [4]: -16.2% | growth inhibition [5]: -3.35% | growth inhibition [6]: 33.4%

CC1CCN(CCOC(=O)c2ccc(OC(C)C)cc2)C1 (stereo unspecified)
growth inhibition [1]: 8.1% | growth inhibition [2]: 12.6% | growth inhibition [3]: 24.4% | growth inhibition [4]: -10.5% | growth inhibition [5]: 11.2% | growth inhibition [6]: 12.1%

CCCCN1C(=O)c2cc(=O)[nH]c(O)c2C1C (stereo unspecified)
growth inhibition [1]: -19.4% | growth inhibition [2]: 6.35% | growth inhibition [3]: -25.9% | growth inhibition [4]: -0.55% | growth inhibition [5]: -27.1% | growth inhibition [6]: 3.25%

COc1cc2c(c(OC)c1OC)-c1ccc(OC)c(=O)cc1C(NC(=O)COc1ccccc1)CC2 (stereo unspecified)
growth inhibition [1]: 16.5% | growth inhibition [2]: -28.6% | growth inhibition [3]: 15.2% | growth inhibition [4]: 11.2% | growth inhibition [5]: 6.95% | growth inhibition [6]: 14.6%

CC(C)N(C(=O)C12C3C4C5C3C1(C#N)C5C42)C(C)C (stereo unspecified)
growth inhibition [1]: 10.1% | growth inhibition [2]: 6.95% | growth inhibition [3]: 12.1% | growth inhibition [4]: 5.95% | growth inhibition [5]: 2.35% | growth inhibition [6]: -9.45%

CCCCc1ccc(Nc2c(C(=O)OCC)cnc3cc4c(cc23)OCO4)cc1
growth inhibition [1]: 4.6% | growth inhibition [2]: -12.4% | growth inhibition [3]: -15.2% | growth inhibition [4]: 8.5% | growth inhibition [5]: 3.95% | growth inhibition [6]: -17.4%

Cc1ccc(OCC(O)CN2CCN(c3ccc(C)cc3)CC2)cc1 (stereo unspecified)
growth inhibition [1]: 26.6% | growth inhibition [2]: -10.4% | growth inhibition [3]: 36% | growth inhibition [4]: -35.7% | growth inhibition [5]: 4.55% | growth inhibition [6]: 0.05%

CCOc1ccc(NC(=O)c2cccc(C(=O)Nc3ccc(OCC)cc3)c2)cc1
growth inhibition [1]: -13.8% | growth inhibition [2]: -12.3% | growth inhibition [3]: -8.15% | growth inhibition [4]: -20.9% | growth inhibition [5]: -5.35% | growth inhibition [6]: -0.7%

Cc1ccc(OC/C=C/CS(=O)(=O)c2ccc(C)cc2)cc1
growth inhibition [1]: -11.6% | growth inhibition [2]: 10.3% | growth inhibition [3]: 5.65% | growth inhibition [4]: -23.2% | growth inhibition [5]: -12.7% | growth inhibition [6]: -28.6%

Cc1cc(Cl)c(Cl)cc1NC(=O)C(Br)C(Br)c1ccccc1 (stereo unspecified)
growth inhibition [1]: 75.8% (active) | growth inhibition [2]: 71.3% (active) | growth inhibition [3]: 74.3% (active) | growth inhibition [4]: 68.7% | growth inhibition [5]: 78.5% (active) | growth inhibition [6]: 82.2% (active)

COc1cccc2c(SCC(=O)Nc3ccccc3-c3ccccc3NC(=O)CSc3c4ccccc4nc4c(OC)cccc34)c3ccccc3nc12
growth inhibition [1]: -2.4% | growth inhibition [2]: 3.35% | growth inhibition [3]: -15.8% | growth inhibition [4]: -36% | growth inhibition [5]: -2% | growth inhibition [6]: -28.8%

O=C(Nc1cc(Cl)ccc1Cl)Oc1c(Cl)cc(Cl)c(Cl)c1[N+](=O)[O-]
growth inhibition [1]: 10.2% | growth inhibition [2]: -37.1% | growth inhibition [3]: 29.1% | growth inhibition [4]: -33.8% | growth inhibition [5]: -0.55% | growth inhibition [6]: 15.8%

Nc1ccc(N=Nc2ccc(C(=O)O)cc2)cc1
growth inhibition [1]: -32.9% | growth inhibition [2]: -48% | growth inhibition [3]: 18.1% | growth inhibition [4]: 3% | growth inhibition [5]: -26.4% | growth inhibition [6]: -7.6%

CC1(C)CCCC(C)(C)C1=NO
growth inhibition [1]: -20.2% | growth inhibition [2]: -5.6% | growth inhibition [3]: -9.75% | growth inhibition [4]: 12.4% | growth inhibition [5]: 5.75% | growth inhibition [6]: 22.9%

O=C(Nc1ccc2c(c1)OCO2)O/N=C\c1ccccn1
growth inhibition [1]: 9.15% | growth inhibition [2]: 26.8% | growth inhibition [3]: 17.7% | growth inhibition [4]: 57.4% | growth inhibition [5]: 9.4% | growth inhibition [6]: 42.1%

C/C(=N\N=C(/C)c1ccc(C)cc1)c1ccc(C)cc1
growth inhibition [1]: 10.7% | growth inhibition [2]: -30.3% | growth inhibition [3]: 20.1% | growth inhibition [4]: 6.1% | growth inhibition [5]: 2.45% | growth inhibition [6]: 3.7%

Cc1cccc(OS(=O)(=O)c2ccccc2)c1
growth inhibition [1]: 34.6% | growth inhibition [2]: 16.2% | growth inhibition [3]: 36% | growth inhibition [4]: 8.1% | growth inhibition [5]: -6.65% | growth inhibition [6]: 24.8%

COC(=O)C1=NC(=O)C(C#N)=C(C(=O)OC)C1(C(=O)c1ccc(OC)cc1)c1ccc(OC)cc1 (stereo unspecified)
growth inhibition [1]: -39.9% | growth inhibition [2]: 3.7% | growth inhibition [3]: -9.15% | growth inhibition [4]: 13.8% | growth inhibition [5]: 11.9% | growth inhibition [6]: -12.1%

Cc1[nH]c(/N=C/c2ccc(N(C)C)cc2)c(C#N)c1C
growth inhibition [1]: -10.1% | growth inhibition [2]: -0.6% | growth inhibition [3]: -18.4% | growth inhibition [4]: -8% | growth inhibition [5]: -5.75% | growth inhibition [6]: -7.75%

NC(=O)C12C3C4C1C1C2C3C41C(N)=O (stereo unspecified)
growth inhibition [1]: 29.1% | growth inhibition [2]: 12.4% | growth inhibition [3]: -1.7% | growth inhibition [4]: 16.5% | growth inhibition [5]: -5.8% | growth inhibition [6]: 20.6%

O=C1NC(O)c2cccc(F)c2O1 (stereo unspecified)
growth inhibition [1]: 20.4% | growth inhibition [2]: 6.3% | growth inhibition [3]: 43.4% | growth inhibition [4]: 31.5% | growth inhibition [5]: 6.7% | growth inhibition [6]: 58.9%

CC(NC(=O)C(CSCc1ccccc1)NC(=O)OCc1ccccc1)C(=O)OCc1ccccc1 (stereo unspecified)
growth inhibition [1]: -38% | growth inhibition [2]: -9.7% | growth inhibition [3]: -11.2% | growth inhibition [4]: 24.4% | growth inhibition [5]: -3.05% | growth inhibition [6]: 10.8%

Nc1ccnc2n[nH]nc12
growth inhibition [1]: -3.7% | growth inhibition [2]: -2% | growth inhibition [3]: -19.1% | growth inhibition [4]: -9.05% | growth inhibition [5]: 5.05% | growth inhibition [6]: -26.8%

COc1cc2c(c(OC)c1OC)-c1ccc(SCC3CCC4CC3C4(C)C)c(=O)cc1C(NC(C)=O)CC2 (stereo unspecified)
growth inhibition [1]: 97.5% (active) | growth inhibition [2]: 97.3% (active) | growth inhibition [3]: 98% (active) | growth inhibition [4]: 96.2% (active) | growth inhibition [5]: 95.9% (active) | growth inhibition [6]: 96.9% (active)

CC(=O)/C(=C/N1C(=O)CC(=O)NC1=S)C(=O)Nc1ccccc1
growth inhibition [1]: -24.8% | growth inhibition [2]: -26.5% | growth inhibition [3]: -39.9% | growth inhibition [4]: 3.85% | growth inhibition [5]: -17.5% | growth inhibition [6]: -20.7%

CC(=O)Oc1cccc(C)c1
growth inhibition [1]: -20.6% | growth inhibition [2]: -4.75% | growth inhibition [3]: -18.8% | growth inhibition [4]: -28.4% | growth inhibition [5]: -13.2% | growth inhibition [6]: -5.65%

COC(=O)Cc1c(-c2[nH]c3ccccc3c2CC(=O)OC)[nH]c2ccccc12
growth inhibition [1]: 13.9% | growth inhibition [2]: 7.45% | growth inhibition [3]: 6% | growth inhibition [4]: -17.4% | growth inhibition [5]: 3.85% | growth inhibition [6]: -20.8%

COc1cc(Nc2nc3ccccc3nc2-c2cccs2)cc(OC)c1OC
growth inhibition [1]: 4.8% | growth inhibition [2]: 14% | growth inhibition [3]: 29.6% | growth inhibition [4]: 29.8% | growth inhibition [5]: 26.1% | growth inhibition [6]: 6%

COc1ccc(Cl)cc1NC(=O)c1cccc(Cl)c1
growth inhibition [1]: 18.8% | growth inhibition [2]: 16.9% | growth inhibition [3]: 7.8% | growth inhibition [4]: 10.9% | growth inhibition [5]: 30.1% | growth inhibition [6]: -0.3%

O=S1(=O)C=CC(N/N=C/c2cc(Cl)cc(Cl)c2)=C1
growth inhibition [1]: 37.7% | growth inhibition [2]: 9.3% | growth inhibition [3]: 20.5% | growth inhibition [4]: -38.2% | growth inhibition [5]: 26.9% | growth inhibition [6]: 26.6%

Cc1cc(C(O)CCCc2ccccc2)cc(C)c1O (stereo unspecified)
growth inhibition [1]: 37.6% | growth inhibition [2]: 6.4% | growth inhibition [3]: 3.7% | growth inhibition [4]: 34.4% | growth inhibition [5]: 42% | growth inhibition [6]: 5.1%

Cc1cc(Cc2ccc(N)c(C)c2)ccc1N
growth inhibition [1]: 3.4% | growth inhibition [2]: 0.9% | growth inhibition [3]: -12.8% | growth inhibition [4]: -52.9% | growth inhibition [5]: -19% | growth inhibition [6]: -2.45%

CCN(CC)Cc1cc(Oc2ccc(O)c(CN(CC)CC)c2)ccc1O
growth inhibition [1]: 11.1% | growth inhibition [2]: 8.5% | growth inhibition [3]: 3.65% | growth inhibition [4]: -22.7% | growth inhibition [5]: 11.6% | growth inhibition [6]: -4.4%

O=C1NC(CN2CCCCC2)C(=O)NC1CN1CCCCC1 (stereo unspecified)
growth inhibition [1]: -1.1% | growth inhibition [2]: -13.4% | growth inhibition [3]: 8.7% | growth inhibition [4]: -8.7% | growth inhibition [5]: -20.1% | growth inhibition [6]: 0%

O=C(CC(c1ccccc1)C(Br)[N+](=O)[O-])c1ccccc1 (stereo unspecified)
growth inhibition [1]: 27.6% | growth inhibition [2]: -0.35% | growth inhibition [3]: 36.6% | growth inhibition [4]: -9.9% | growth inhibition [5]: 40% | growth inhibition [6]: 32.4%

CCCCc1c2c(nc3c1CCc1cc4c(nc1-3)-c1nc3c(c(CCCC)c1CC4)CCC/C3=C\c1ccccc1)/C(=C/c1ccccc1)CCC2
growth inhibition [1]: 16.6% | growth inhibition [2]: 3.2% | growth inhibition [3]: -0.25% | growth inhibition [4]: 5.4% | growth inhibition [5]: 5.05% | growth inhibition [6]: 2.8%

CCOC(=O)C1=C(Nc2ccc(Cl)cc2Cl)OC/C1=N\NS(=O)(=O)c1ccc(C)cc1
growth inhibition [1]: -3.95% | growth inhibition [2]: 9.25% | growth inhibition [3]: 1.2% | growth inhibition [4]: -8.6% | growth inhibition [5]: -2.45% | growth inhibition [6]: 3.3%

COc1ccc(OC)c(NC(=O)C(=O)NNC(=O)c2sc(NNC(C)=O)nc2C)c1
growth inhibition [1]: 66.7% | growth inhibition [2]: 28.8% | growth inhibition [3]: 47.4% | growth inhibition [4]: 26.5% | growth inhibition [5]: 61% | growth inhibition [6]: 30.8%

Cc1c(C)c(Cl)c(C)c(C(Cl)(Cl)Cl)c1C
growth inhibition [1]: 0.85% | growth inhibition [2]: -1.3% | growth inhibition [3]: 2.05% | growth inhibition [4]: 12.2% | growth inhibition [5]: -0.65% | growth inhibition [6]: -6.25%
